Screening results as filed in PubChem.
Only some compounds are listed: those with a hit (about 2.4% of all), similar ones and a draw of the others.
PABP FP inh: blocks human PABP binding to poly(A) RNA | AID 2014 | fluorescence polarization | calls only at 35 µM | actives 1% (n = 290,000) | P11940;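 also: calls also rest on retests at 20 µM and on dose response follow-up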
eIF4H inh: inhibitors of RNA binding by human eIF4H; Q15056; eIF4H fluorescence polarization binding assay; inhibition, % at 35 µM; actives 0.94% (n = 290,000);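 also: calls also rest on retests at 20 µM and on dose response follow-up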
MLLE-PAM2 inh: blocks PAM2 peptide binding to the PABP1 MLLE domain | GST-MLLE / FITC-PAM2 fluorescence polarization | P11940 | inhibition, % at 20 µM | actives 0.36% (n = 360,000); in the data active = inhibition above about 35%, passing the limit was not always enough;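 also: plate controls were DMSO wells with GST-MLLE for no effect and wells lacking GST-MLLE protein for full effect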
HMGR II inh: inhibitors of class II HMG-CoA reductase from Enterococcus faecalis | inhibition, % at 10 µM | purified E. faecalis HMGR, NADPH absorbance 340 nm kinetic | actives 0.41% (n = 190,000);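 active = inhibition above a set limit, the median over all tested compounds plus 3 SD, cut at about 9.5% in these data; inconclusive = no clear call, values can overlap the other calls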;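 also: enzyme runs in reverse so mevalonate oxidation gives rising NADPH absorbance; 0% = complete reaction with DMSO and 100% = background rate lacking mevalonate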
PHOSPHO1 block: inhibitors of human PHOSPHO1 phosphatase; recombinant PHOSPHO1, absorbance phosphatase assay; Q8TCT1; inhibition, % at 13.3 µM; actives 1.1% (n = 290,000); AID 1565; in the data active = inhibition above about 60%
Target sequence (Q8TCT1 whole entry, looked up): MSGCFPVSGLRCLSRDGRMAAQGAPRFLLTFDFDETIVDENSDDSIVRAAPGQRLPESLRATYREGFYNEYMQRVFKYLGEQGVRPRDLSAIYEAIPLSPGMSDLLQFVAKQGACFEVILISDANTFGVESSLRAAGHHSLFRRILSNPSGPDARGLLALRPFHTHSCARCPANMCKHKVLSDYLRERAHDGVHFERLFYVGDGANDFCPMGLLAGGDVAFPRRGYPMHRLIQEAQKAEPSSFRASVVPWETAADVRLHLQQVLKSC
Starred values were filed as active, the others as inactive; i = inactive; ? = inconclusive; . = not tested or not shown; + = active, no number. Unless noted, no rule for the calls is given here.

SMILES	PABP FP inh	eIF4H inh	MLLE-PAM2 inh	HMGR II inh	PHOSPHO1 block
O=c1cc(-c2cc3ccccc3o2)c2cc(O)ccc2o1	+	80*	0	.	11
Cc1cc(C)nc(S/C=C/C(=O)c2ccccc2F)n1	i	2	42*	.	3
CCC(C)NC(=O)CSc1nc2ccc(N3CCOCC3)cc2c(=O)n1CCc1ccccc1 (configuration not stated)	i	19	.	-6	4
Cc1cc(C)c(NS(=O)(=O)c2ccc3c(c2)oc(=O)n3C)c(C)c1	.	.	-4	.	.
COc1ccc(-c2nc(CS(=O)CC(=O)NC3CCCC3)c(C)o2)cc1 (configuration not stated)	i	-18	5	.	70*
C[N+]1(CC(=O)OCCCc2ccccc2)CCCCC1	+	1	-127	-2	12
COc1ccc(N2CCN(C(=O)CSc3nc4nc(C)cc(C)n4n3)CC2)cc1	.	.	2	.	.
COc1ccc(OC)c(/C=N/NC(=O)CCc2c(C)n[nH]c2C)c1	i	-3	2	.	33
O=C1C2C3C=CC(C4CC34)C2C(=O)N1/N=C/c1ccc(-c2ccc([N+](=O)[O-])cc2)o1 (configuration not stated)	i	-2	-18	-5	35
N=c1c(C(=O)NCc2ccco2)cc2c(=O)n3ccccc3nc2n1CCc1ccccc1	+	59*	-10	-5	11
Cc1ccc(-c2cnc(SCC(=O)N3CCCc4ccccc43)n2C)cc1	i	-10	-102	4	77*
COc1ccc(Cl)cc1NC(=O)CN(C(=O)c1ccco1)C1CCCCC1	i	1	36*	0	-20
Nc1nc(-c2ccc(Cl)cc2)nn1C(=O)c1cccs1	+	?	2	0	8
COc1ccc(S(=O)(=O)N2CC(=O)Nc3ccccc32)cc1	i	15	1	.	25
CCC(C)Sc1ccc([C@@H]2[C@H]3C(=O)N(CC)C(=O)[C@H]3[C@]3(C(=O)OC)CCCN23)cc1OC (some centres not stated)	.	.	-3	.	.
Nc1nc(-c2ccco2)c(-c2ccco2)s1	?	?	44*	-3	88*
CN(C(=O)CSCC(=O)Nc1ccc(Cl)cc1)C1CCCCC1	.	.	7	.	.
O=Cc1ccc(Sc2ncccn2)o1	i	2	29	2	36
CCOc1ccc(N=Cc2c(O)cc(C)oc2=O)cc1	i	-7	10	4	1
COc1ccc(NC(=O)N(C)C[C@H]2Oc3c(NC(=O)c4nc5ccccc5s4)cccc3C(=O)N([C@@H](C)CO)C[C@H]2C)cc1	.	.	5	.	.
CN(C)C(=S)SCC(=O)Nc1cccc(C(F)(F)F)c1	i	8	16	1	67*
CCc1nc(SCC(=O)c2ccccc2)c2ccccc2n1	i	4	41*	-9	41
CSc1nc2ncc3c(n2n1)CC(C)(C)CC3=O	i	-2	-1	9.9*	45
CCOC(=O)SC1=N/C(=C\c2ccc(N(C)C)cc2)C(=O)S1	+	111*	-124	-3	7
Nc1nonc1-c1nc2ccccc2n1CC(=O)O	i	7	-7	-6	8
SMILES	PABP FP inh	eIF4H inh	MLLE-PAM2 inh	HMGR II inh	PHOSPHO1 block
CC(C)[C@H](NS(=O)(=O)c1ccccc1F)C(=O)OCC(=O)Nc1cccc(S(N)(=O)=O)c1	.	.	-5	.	.
Cc1cc2cc(CNC(=O)c3cc4ccccc4o3)ccc2n1C	i	21	.	0	15
COc1ccccc1/C=C/C(=O)Nc1ccc(S(=O)(=O)Nc2cc(C)on2)cc1	i	-9	7	.	42
Cc1ccc(C)c(NC(=O)CCNS(=O)(=O)c2ccc3[nH]c(=O)oc3c2)c1	i	73*	-16	.	32
O=C(CSC1=NCCS1)Nc1nc2ccccc2s1	i	-10	42*	5	-4
O=C(COC(=O)c1ccc(OC(F)F)cc1)NCc1cccs1	.	.	-4	.	.
O=C(CCc1nnc2ccc(NCc3ccccc3)nn12)NC1CCCCC1	i	6	10	.	6
Nc1c(-c2ccccc2)cnn1-c1cccc([N+](=O)[O-])c1	i	-9	-1	-4	65*
O=C(O)c1cccc(NC(=S)N/N=C/c2ccccc2OCc2cccc(Br)c2)c1	i	53*	36	-1	-6
Oc1ccc2ccccc2c1C=Nc1ccc(Cl)cn1	+	85*	-10	-6	25
O=C(NC(=S)Nc1ccc(N2CCOCC2)cc1)c1ccccc1	i	2	20	-4	-31
CC(=O)c1ccc(NC(=O)CSc2ccsc2[N+](=O)[O-])cc1	+	76	0	-1	27
COc1ccccc1N1CCN(C(=O)c2ccc(N3CCCCS3(=O)=O)cc2)CC1	i	-4	0	.	22
Cc1[nH][nH]c(=O)c1C(c1c(C)[nH][nH]c1=O)c1cn(Cc2ccc(Cl)c(Cl)c2)c2ccccc12	i	-2	9	39*	-10
Cc1cc(C(=O)COc2cc(F)ccc2[N+](=O)[O-])c(C)n1CC1CCCO1 (configuration not stated)	.	.	-6	.	.
Cn1c(CO)cnc1SCc1ccc(F)cc1	i	-13	19	15*	33
Cc1cc(Br)cn2c(Cc3ccccc3)c(-c3ccccc3)nc12	.	.	-4	.	.
Cc1nc(-c2cccc(NC(=O)COc3ccc(Cl)cc3)c2)cs1	i	-6	6	.	66*
CCC(=O)NC(=S)NNC(=O)c1ccc(O)cc1	i	10	-5	-7	81*
O=C(O)/C=C/C(=O)Nc1ccccc1SC(F)(F)F	i	6	18	-2	-5
CCOC(=O)C1(C)CCN1C(=O)c1cccc2ccccc12 (configuration not stated)	.	.	3	.	.
O=C(NC(=S)Nc1ccc(Cc2ccncc2)cc1)c1ccccc1Cl	i	2	43*	2	4
COCC1CCN(C(=O)C2CCC(=O)N(C3CCCCCC3)C2)CC1 (configuration not stated)	i	-6	-4	.	32
O=c1[nH]c2cc3ccccc3cc2nc1C(F)(F)F	i	38	41*	-2	-13
CCc1ccccc1N(CC(=O)NC(C)c1ccccc1)S(C)(=O)=O (configuration not stated)	i	0	6	.	36
CCc1nn(C)c(-c2n[nH]c(=S)n2N)c1Cl	i	-6	-45	2	62*
CCN1CCN(c2ccc(NC(=O)c3cccc(F)c3)cc2Cl)CC1	i	-4	20	10*	45
COc1ccc(C(=O)Oc2ccc[nH]c2=O)cc1	i	8	-11	.	2
Cc1cc2ncn(/N=C/c3ccc([N+](=O)[O-])o3)c2cc1C	i	19	-56	-1	69*
O=c1[nH]nc(Sc2ccccc2)c(=S)[nH]1	.	.	45*	.	.
